PPC-1+TRAIL kill: compounds killing PPC-1 cancer cells with TRAIL present, primary screen, TRAIL potentiator project, ATPLite luminescence, uHTS; 220,000 tested, 0.41% active; PPC-1 cells + TRAIL, ATPLite viability luminescence; cell killing (% activity), % at 4 µM or 5 µM;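 active = cell killing above 50% in the first pass at 4 µM, then a duplicate retest at 5 µM averaging 50% or more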;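 note: plate controls were cells with TRAIL plus DMSO for no effect and medium-only wells lacking cells for full effect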
C8 TRAIL sens: viability loss with TRAIL in NB7+C8 cells, primary screen, TRAIL sensitizer project, cell-based, ATPlite luminescence | inhibition (viability loss, TRAIL sensitization), % at 10 µM | 360,000 tested, 1% active;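 active = compounds causing at least 50% loss of cell viability in the single-dose screen, relative to plate controls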
SENP7 inh: SENP7 protease inhibitors, primary screen, biochemical, luminescence, uHTS. 330,000 tested, 1.5% active. Sentrin-specific protease 7 (Homo sapiens), Q9BQF6. inhibition, % at 5 µM. recombinant SENP7, Z-RLRGG-aminoluciferin luminescence, 40 min;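 active = inhibition above about 50% at the single test dose, limit read from the data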;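 note: plate controls were DMSO with enzyme for no effect and no enzyme buffer wells for full effect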
Target sequence (Q9BQF6 706-1050 limits assumed): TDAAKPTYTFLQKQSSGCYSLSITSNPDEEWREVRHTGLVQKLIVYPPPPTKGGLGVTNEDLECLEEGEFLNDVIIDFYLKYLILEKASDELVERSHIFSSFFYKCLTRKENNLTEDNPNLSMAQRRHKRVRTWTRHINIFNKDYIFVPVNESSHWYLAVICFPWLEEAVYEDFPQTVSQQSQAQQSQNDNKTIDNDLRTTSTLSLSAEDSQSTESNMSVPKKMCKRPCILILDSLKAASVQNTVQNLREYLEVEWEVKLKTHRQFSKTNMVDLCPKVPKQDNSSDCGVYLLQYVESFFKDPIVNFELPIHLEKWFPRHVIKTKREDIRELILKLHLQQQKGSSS
SENP8 block-1: SENP8 protease inhibitors, primary screen, biochemical, luminescence | Sentrin-specific protease 8 (Homo sapiens), Q96LD8 | 330,000 tested, 1.2% active | purified SENP8, Z-RLRGG-aminoluciferin cleavage | inhibition, % at 10 µM; in the data active = inhibition above about 50%
Target sequence (Q96LD8 whole entry, looked up): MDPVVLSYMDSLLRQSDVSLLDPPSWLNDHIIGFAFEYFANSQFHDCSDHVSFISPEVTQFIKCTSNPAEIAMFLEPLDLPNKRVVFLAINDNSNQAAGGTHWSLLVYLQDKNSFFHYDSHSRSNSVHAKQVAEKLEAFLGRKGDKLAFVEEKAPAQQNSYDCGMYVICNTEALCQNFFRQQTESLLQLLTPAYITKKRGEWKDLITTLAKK
SENP8 block-2: human SENP8 protease inhibitors, primary screen, biochemical, fluorescence, Nedd8 protein substrate, uHTS; recombinant SENP8; inhibition, % at 20 µM; 360,000 tested, 0.64% active; in the data active = inhibition mostly above about 40%, no sharp cut-off; inactive = mostly below about 27%
SENP6 block: SENP6 protease inhibitors, primary screen, biochemical, luminescence, uHTS; Recombinant SENP6 catalytic domain, aminoluciferin luminescence; inhibition, % at 10 µM; 330,000 tested, 1.8% active;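 active = inhibition above about 50% at the single tested dose, limit read from the data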;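 note: plate controls were DMSO wells with enzyme for no effect and DMSO wells lacking enzyme for full effect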
Active calls of the source: *; i = inactive; . = no result shown. Compounds with a hit are over-represented: about 3% of the library has one in this group of screens.

SMILES	PPC-1+TRAIL kill	C8 TRAIL sens	SENP7 inh	SENP8 block-1	SENP8 block-2	SENP6 block
CCOC(=O)C1CCN(C2=C(NS(=O)(=O)c3ccc(Cl)cc3)C(=O)c3ccccc3C2=O)CC1	0.9	-1.1	10.7	14.6	49.2*	21.8
Cc1ccc(S(=O)(=O)N2[C@H](CC(=O)c3cccs3)OC[C@@H]2C(C)C)cc1	.	18.2	.	.	19.7	.
COc1ccc(C2C(C(=O)N3CCC(C)CC3)c3ccccc3C(=O)N2C)cc1 (configuration not stated)	3.3	54.0*	-1.0	-3.2	8.1	5.7
CCc1ccccc1NC(=O)Nc1ccc2c(c1)OCO2	5.8	2.6	82.4*	37.1	8.4	-12.2
CC(C)Cn1c(N)c(C(=O)COC(=O)c2c(O)c(Cl)cc(Cl)c2Cl)c(=O)n(C)c1=O	.	3.4	3.9	-3.5	-26.2	-2.8
CCCC(=O)N1CCC1(C)C(=O)NS(=O)(=O)c1ccccc1 (configuration not stated)	.	-14.5	.	.	23.3	.
O=C(NCc1cccnc1)c1ccc(-c2ccccc2[N+](=O)[O-])o1	22.9	-11.6	1.8	4.0	10.8	-3.0
Cc1cc(N)n2ncc(-c3ccc(F)cc3)c2n1	22.5	7.3	-3.3	-13.4	i	-8.0
O=C(CCc1ccccc1)N/N=C/c1cc(Br)ccc1O	15.5	54.7*	-7.7	-8.5	-181.1	2.8
Cc1cccc(-c2nc3cc(NC(=O)C4CCCO4)ccc3o2)c1 (configuration not stated)	55.6*	62.9*	.	.	-410.3	.
COc1ccc(C(=O)Nc2ccc3ccccc3n2)cc1OC	.	-1.5	1.1	-7.0	-43.2	11.9
CCCCCCn1c(O)c(/C=C2\C=NN=C2c2ccccc2)sc1=S	13.9	27.7	-1.9	-4.9	42.2*	-4.7
CC(C)Oc1cc(F)ccc1-c1cc(C(=O)NCCCn2ccnc2)[nH]n1	.	-16.2	.	.	14.2	.
Clc1ccc(Cn2ncc3c(N4CCN(c5ccccc5)CC4)ncnc32)cc1	.	73.5*	.	.	5.2	.
O=C(NC(=S)Nc1ccc(Br)cn1)c1cccs1	16.7	65.3*	12.7	-3.3	12.7	-4.9
O=C(Cc1ccccc1)NC1(O)C(=O)c2ccccc2C1=O	12.4	-12.0	12.6	29.6	49.6*	41.6
O=[N+]([O-])c1cccc(N/N=C/c2cccc(O)c2O)c1	21.9	35.6	-17.4	2.0	58.2*	-22.0
O=C(CN(C(=O)c1csnn1)c1ccc(F)cc1)NCCc1ccccc1	.	-3.4	8.0	3.2	18.3	-11.9
Oc1cccc2ccc(/C=C/c3cccs3)nc12	19.5	21.9	94.5*	88.4*	-54.3	96.3*
Cc1nn(-c2ccccc2)c(Cl)c1CN(C(=O)CCl)c1cccc2ccccc12	-2.9	96.9*	1.5	-3.0	21.8	-9.1
COc1cccc(CNc2nc3cc(-c4ccccc4CO)sc3c(=O)n2C)c1	.	-7.4	.	.	-32.2	.
CC(C)(C)NCCC(O)c1cc(C(F)(F)F)nc2c(C(F)(F)F)cccc12 (configuration not stated)	.	91.4*	.	.	5.4	.
O=C(CN1C(=O)S/C(=C/C=C/c2ccccc2)C1=O)Nc1ccc(C(=O)O)cc1	18.1	4.4	5.3	5.9	-130.2	28.7
CC(C)c1ccc(NC(=O)Nc2nc(C(C)N)cs2)cc1 (configuration not stated)	.	0.7	.	.	24.5	.
CCOc1ccc(C(=O)O/N=C(\N)c2ccccn2)cc1OCC	.	79.3*	21.4	-13.5	2.7	-19.3
SMILES	PPC-1+TRAIL kill	C8 TRAIL sens	SENP7 inh	SENP8 block-1	SENP8 block-2	SENP6 block
Nc1n[nH]c(N)c1N=Nc1ccc(Cl)cc1	-22.3	2.0	5.3	-4.9	54.5*	6.5
CN=c1scc(-c2ccccc2F)n1/N=C(\C)c1cccnc1	41.9	62.7*	3.5	-0.7	-12.9	22.3
CCN(CC)S(=O)(=O)c1ccc(N/N=C/c2ccc(O)cc2O)nc1	52.5*	17.9	-9.6	-16.2	-206.2	-15.2
COc1cccc(N(CC(=O)NCc2ccco2)C(=O)CCC(=O)Nc2nccs2)c1	1.6	6.1	7.5	-1.9	24.4	-24.9
COc1ccc(/C=C/C(=O)Nc2ccc(N3CCOCC3)cc2)cc1	6.4	-7.2	.	.	25.9	.
O=[N+]([O-])c1ccc(N/N=C2\CC3CC=CC23)cc1 (configuration not stated)	-25.9	5.6	2.0	0.4	20.8	17.7
CC(=O)c1ccc(N=Nc2c(C)[nH]n(-c3ccccc3)c2=O)cc1	.	5.8	2.1	-1.4	47.6*	-6.3
CN(C)CCNC(=O)c1cc2c(s1)-c1ccc(Cl)cc1SC2	.	96.9*	1.1	-10.4	-315.1	-25.9
O=C1c2ccccc2C(=O)c2c(NCCCN(CCO)CCO)cccc21	12.4	8.8	-3.0	3.7	43.7*	9.3
CC(=O)Nc1cccc(-c2cn3ccc(C)cc3n2)c1	26.8	46.8	39.8	22.3	-391.4	38.3
Cc1ccccc1CNC(=O)c1[nH]c(C(F)(F)F)nc1-c1ccccc1	.	5.2	.	.	9.8	.
CC(OC(=O)c1cc(S(=O)(=O)N2CCOCC2)ccc1F)C(=O)NCc1ccc2c(c1)OCO2 (configuration not stated)	.	1.4	0.9	-4.2	-9.9	-20.5
COc1ccc(CCCNC(=O)C2(C)Cc3c(-c4ccc5c(c4)OCO5)ccnc3O2)cc1 (configuration not stated)	.	-2.6	.	.	-40.7	.
O=C(N/N=C/c1ccncc1)c1cccc(NC(=O)c2ccc(Cl)cc2)c1	9.1	-8.3	4.1	2.3	7.1	-5.9
O=C(Nc1ccc(C(=O)N2CCOCC2)cc1)Nc1cccc2ccccc12	14.2	19.0	24.8	16.6	-26.3	25.6
COc1cccc(/C=C2\SC(=S)N(CCCC(=O)N(CCO)c3ccccc3)C2=O)c1	.	60.8*	-2.0	-5.3	24.4	9.6
Oc1ccc(/C=N/Nc2nn3cnnc3c3ccccc23)cc1	34.2	62.6*	-6.8	-11.1	-98.6	-3.5
Cc1cc(NC(=O)c2ccc(Cl)cc2)cc(C)c1OCC(=O)N1CCOCC1	.	53.9*	-3.5	-5.0	11.7	3.9
Cc1ccc(S(=O)(=O)CCN2C=CC(C(F)(F)F)=NCC2)cc1	19.4	5.0	4.3	1.2	24.5	-13.6
